Experiments:
Assay in all cases: DAPPL (digital affinity profiling via proximity ligation, sequencing); 10 mM Tris-HCl pH 7.5, 50 mM NaCl, 1 mM DTT, 4% glycerol, room temperature, 30 min; GST-TFs on glutathione beads, 16-mer random dsDNA library, 0.1% formaldehyde crosslink after washing; high values mean tight binding
FLI1 = biological target: T1, FLI1 (Homo sapiens, UniProt Q01543 1-452); settings: protein: recombinant; tags: N-terminal GST; dsDNA, one strand shown
T1 sequence: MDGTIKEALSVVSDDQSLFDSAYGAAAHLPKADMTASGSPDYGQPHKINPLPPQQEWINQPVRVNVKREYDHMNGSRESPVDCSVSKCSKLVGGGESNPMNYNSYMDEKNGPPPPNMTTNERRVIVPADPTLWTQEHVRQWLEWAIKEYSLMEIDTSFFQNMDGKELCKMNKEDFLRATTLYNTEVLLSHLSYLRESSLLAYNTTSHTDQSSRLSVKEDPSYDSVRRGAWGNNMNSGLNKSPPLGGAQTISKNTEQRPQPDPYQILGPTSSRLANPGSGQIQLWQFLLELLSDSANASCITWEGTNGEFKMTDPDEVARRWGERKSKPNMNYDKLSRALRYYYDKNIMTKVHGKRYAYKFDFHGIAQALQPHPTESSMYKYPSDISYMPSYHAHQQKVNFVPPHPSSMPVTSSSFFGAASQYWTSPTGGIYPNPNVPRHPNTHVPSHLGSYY
Outline: (§1)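 A tag-only sample was pooled with DNA-barcoded human transcription factors that had been expressed in yeast as GST fusions and captured on glutathione beads. The pools were incubated for 30 min at room temperature with 200 nmole of a random double-stranded 16-mer DNA library in Tris/NaCl/DTT/glycerol buffer, then washed, crosslinked with 0.1% formaldehyde, proximity-ligated (BsaI/T4 ligase, 1 h, 37 °C), PCR-amplified and sequenced on an Illumina NextSeq500. Binding signal is each hexamer's read frequency for a factor divided by its frequency for the tag-only sample.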

ELK1 = biological target: T2, ELK1 (Homo sapiens, UniProt P19419 1-428); settings: protein: recombinant; tags: N-terminal GST; dsDNA, one strand shown
T2 sequence: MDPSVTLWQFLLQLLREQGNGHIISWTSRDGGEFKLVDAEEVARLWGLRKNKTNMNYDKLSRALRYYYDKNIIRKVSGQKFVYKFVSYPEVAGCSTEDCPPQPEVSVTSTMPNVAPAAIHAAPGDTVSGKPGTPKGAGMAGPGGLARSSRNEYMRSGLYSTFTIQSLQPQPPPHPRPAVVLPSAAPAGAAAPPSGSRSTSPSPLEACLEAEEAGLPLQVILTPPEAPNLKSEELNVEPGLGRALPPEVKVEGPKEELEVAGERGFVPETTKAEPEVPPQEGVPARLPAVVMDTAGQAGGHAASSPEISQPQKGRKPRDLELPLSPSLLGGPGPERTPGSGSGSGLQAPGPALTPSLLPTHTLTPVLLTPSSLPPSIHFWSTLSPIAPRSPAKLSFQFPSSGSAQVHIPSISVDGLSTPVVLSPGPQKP
Outline: as §1

GABPA = biological target: T3, GABPA (Homo sapiens, UniProt Q06546 1-454); settings: protein: recombinant; tags: N-terminal GST; dsDNA, one strand shown
T3 sequence: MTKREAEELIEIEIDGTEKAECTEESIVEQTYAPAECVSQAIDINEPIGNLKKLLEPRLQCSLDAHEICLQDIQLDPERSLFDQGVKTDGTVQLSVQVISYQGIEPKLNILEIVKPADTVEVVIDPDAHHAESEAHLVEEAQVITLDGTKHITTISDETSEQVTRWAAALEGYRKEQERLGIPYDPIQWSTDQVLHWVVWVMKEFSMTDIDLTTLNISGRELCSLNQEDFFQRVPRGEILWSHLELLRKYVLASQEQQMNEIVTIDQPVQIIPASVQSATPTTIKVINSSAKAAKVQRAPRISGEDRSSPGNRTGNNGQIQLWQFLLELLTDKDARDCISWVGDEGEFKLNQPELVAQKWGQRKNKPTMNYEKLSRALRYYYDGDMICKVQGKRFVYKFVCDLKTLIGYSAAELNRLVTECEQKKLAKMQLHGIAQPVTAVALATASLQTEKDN
Outline: as §1

ERG = biological target: T4, ERG (Homo sapiens, UniProt P11308 1-479); settings: protein: recombinant; tags: N-terminal GST; dsDNA, one strand shown
T4 sequence: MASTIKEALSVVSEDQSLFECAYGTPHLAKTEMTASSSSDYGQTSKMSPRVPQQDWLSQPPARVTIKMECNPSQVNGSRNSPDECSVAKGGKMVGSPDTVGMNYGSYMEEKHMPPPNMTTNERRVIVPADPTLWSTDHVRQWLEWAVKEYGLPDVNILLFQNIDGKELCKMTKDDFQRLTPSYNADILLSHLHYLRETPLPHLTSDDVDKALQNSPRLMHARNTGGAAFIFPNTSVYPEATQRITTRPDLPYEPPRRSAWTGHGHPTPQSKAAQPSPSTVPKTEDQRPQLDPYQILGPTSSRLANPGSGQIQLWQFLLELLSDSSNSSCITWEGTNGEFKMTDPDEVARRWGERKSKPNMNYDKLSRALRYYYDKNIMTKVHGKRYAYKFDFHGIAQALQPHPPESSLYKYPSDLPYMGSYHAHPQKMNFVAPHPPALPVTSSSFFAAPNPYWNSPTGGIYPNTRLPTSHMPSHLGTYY
Outline: as §1

ELF1 = ELF1 (Homo sapiens, UniProt P32519 1-619); settings: protein: recombinant; tags: N-terminal GST; dsDNA, one strand shown
Chain of ELF1 (P32519 whole entry): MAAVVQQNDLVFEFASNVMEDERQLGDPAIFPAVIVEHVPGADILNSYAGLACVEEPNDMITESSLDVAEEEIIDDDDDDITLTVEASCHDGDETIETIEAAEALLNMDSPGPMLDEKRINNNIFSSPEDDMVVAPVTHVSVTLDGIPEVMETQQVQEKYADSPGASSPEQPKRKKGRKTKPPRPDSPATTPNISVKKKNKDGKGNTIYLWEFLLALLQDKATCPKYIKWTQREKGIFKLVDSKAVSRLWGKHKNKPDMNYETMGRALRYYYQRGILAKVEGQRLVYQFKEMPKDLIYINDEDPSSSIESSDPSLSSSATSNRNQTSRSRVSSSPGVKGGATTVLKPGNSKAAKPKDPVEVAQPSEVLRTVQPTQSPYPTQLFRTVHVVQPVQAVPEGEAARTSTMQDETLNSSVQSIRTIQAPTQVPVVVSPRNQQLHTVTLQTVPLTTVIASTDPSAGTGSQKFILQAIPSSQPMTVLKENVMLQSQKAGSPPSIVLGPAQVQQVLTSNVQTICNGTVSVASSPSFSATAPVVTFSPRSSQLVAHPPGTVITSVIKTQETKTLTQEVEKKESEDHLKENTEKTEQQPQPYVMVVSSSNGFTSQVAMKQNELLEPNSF
Outline: as §1

EHF = biological target: T5, EHF (Homo sapiens, UniProt Q9NZC4 1-300); settings: protein: recombinant; tags: N-terminal GST; dsDNA, one strand shown
T5 sequence: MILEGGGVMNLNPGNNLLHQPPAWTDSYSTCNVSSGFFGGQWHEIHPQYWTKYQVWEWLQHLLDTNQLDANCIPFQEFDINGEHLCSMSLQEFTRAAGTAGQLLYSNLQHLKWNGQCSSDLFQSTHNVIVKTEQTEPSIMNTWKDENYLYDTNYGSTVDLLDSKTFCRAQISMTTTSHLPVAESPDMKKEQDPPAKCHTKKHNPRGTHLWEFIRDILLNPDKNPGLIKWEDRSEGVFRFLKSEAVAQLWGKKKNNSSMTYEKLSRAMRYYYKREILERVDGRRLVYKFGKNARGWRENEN
Outline: as §1

SPI1 = SPI1 (Homo sapiens, UniProt P17947 1-270); settings: protein: recombinant; tags: N-terminal GST; dsDNA, one strand shown
Outline: as §1

SPIB = SPIB (Homo sapiens, UniProt Q01892 1-262); settings: protein: recombinant; tags: N-terminal GST; dsDNA, one strand shown
Chain of SPIB (Q01892 whole entry): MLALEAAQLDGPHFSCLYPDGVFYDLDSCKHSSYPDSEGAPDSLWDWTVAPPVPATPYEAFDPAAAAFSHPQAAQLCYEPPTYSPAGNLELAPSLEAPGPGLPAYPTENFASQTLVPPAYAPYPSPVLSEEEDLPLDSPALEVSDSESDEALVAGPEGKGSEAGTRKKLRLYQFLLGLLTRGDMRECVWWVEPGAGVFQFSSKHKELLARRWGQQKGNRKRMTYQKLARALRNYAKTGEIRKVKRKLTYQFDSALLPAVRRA
Outline: as §1

ELK3 = biological target: T6, ELK3 (Homo sapiens, UniProt P41970 1-407); settings: protein: recombinant; tags: N-terminal GST; dsDNA, one strand shown
T6 sequence: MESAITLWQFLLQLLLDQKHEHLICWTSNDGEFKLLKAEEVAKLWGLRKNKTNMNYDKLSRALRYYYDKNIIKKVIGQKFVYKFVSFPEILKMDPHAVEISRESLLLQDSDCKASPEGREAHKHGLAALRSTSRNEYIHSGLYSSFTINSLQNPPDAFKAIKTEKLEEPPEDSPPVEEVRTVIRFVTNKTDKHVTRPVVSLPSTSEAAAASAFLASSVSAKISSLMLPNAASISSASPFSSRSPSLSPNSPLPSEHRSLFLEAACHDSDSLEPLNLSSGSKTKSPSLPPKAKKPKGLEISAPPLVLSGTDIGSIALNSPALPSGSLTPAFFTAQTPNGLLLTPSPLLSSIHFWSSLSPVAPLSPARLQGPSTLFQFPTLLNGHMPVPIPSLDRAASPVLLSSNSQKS
Outline: as §1

FEV = biological target: T7, FEV (Homo sapiens, UniProt Q99581 1-238); settings: protein: recombinant; tags: N-terminal GST; dsDNA, one strand shown
T7 sequence: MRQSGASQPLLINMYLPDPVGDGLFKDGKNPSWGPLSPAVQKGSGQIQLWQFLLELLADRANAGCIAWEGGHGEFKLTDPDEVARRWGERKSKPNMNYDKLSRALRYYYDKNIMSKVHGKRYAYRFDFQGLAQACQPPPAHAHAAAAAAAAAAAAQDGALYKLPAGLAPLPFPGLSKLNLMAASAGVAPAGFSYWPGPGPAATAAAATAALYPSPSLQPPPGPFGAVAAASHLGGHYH
Outline: as §1

ETV5 = ETV5 (Homo sapiens, UniProt P41161 1-510); settings: protein: recombinant; tags: N-terminal GST; dsDNA, one strand shown
Chain of ETV5 (P41161 whole entry): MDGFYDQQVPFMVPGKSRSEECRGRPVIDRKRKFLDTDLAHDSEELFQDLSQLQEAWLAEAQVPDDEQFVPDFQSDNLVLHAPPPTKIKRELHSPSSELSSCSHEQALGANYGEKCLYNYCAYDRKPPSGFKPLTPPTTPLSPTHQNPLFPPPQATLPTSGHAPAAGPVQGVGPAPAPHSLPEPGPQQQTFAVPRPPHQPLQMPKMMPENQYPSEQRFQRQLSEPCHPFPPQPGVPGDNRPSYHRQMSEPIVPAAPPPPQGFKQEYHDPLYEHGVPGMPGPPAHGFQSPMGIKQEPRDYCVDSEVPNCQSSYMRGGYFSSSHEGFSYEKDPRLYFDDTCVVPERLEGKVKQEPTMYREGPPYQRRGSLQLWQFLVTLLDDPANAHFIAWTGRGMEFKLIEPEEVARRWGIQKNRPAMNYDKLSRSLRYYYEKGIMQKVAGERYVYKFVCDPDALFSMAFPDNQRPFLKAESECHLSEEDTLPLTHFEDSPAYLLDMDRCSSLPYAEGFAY
Outline: as §1

HSF1 = HSF1 (Homo sapiens, UniProt Q00613 1-529); settings: protein: recombinant; tags: N-terminal GST; chain copies: 3; dsDNA, one strand shown
Chain of HSF1 (Q00613 whole entry): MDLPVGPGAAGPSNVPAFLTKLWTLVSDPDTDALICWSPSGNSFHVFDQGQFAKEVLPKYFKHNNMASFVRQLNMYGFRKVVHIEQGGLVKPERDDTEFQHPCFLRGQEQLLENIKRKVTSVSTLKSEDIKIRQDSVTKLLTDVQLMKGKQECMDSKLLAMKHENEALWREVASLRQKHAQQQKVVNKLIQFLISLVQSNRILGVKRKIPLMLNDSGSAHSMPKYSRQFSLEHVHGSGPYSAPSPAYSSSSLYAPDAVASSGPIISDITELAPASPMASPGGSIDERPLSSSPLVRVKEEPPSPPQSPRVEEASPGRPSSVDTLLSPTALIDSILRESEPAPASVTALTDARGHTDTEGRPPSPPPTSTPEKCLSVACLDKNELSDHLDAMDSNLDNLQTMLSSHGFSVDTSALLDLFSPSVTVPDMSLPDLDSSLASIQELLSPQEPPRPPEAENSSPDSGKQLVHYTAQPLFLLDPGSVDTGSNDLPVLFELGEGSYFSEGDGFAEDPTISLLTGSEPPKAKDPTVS
Outline: as §1

SPIC = biological target: T8, SPIC (Homo sapiens, UniProt Q8N5J4 1-248); settings: protein: recombinant; tags: N-terminal GST; dsDNA, one strand shown
T8 sequence: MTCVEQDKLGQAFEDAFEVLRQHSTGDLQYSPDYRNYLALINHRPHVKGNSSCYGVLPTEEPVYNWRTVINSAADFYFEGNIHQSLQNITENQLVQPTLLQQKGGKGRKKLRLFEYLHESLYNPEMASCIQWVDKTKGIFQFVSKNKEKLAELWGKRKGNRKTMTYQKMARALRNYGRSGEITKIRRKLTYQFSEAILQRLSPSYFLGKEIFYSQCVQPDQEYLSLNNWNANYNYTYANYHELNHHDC
Outline: as §1

ELF4 = ELF4 (Homo sapiens, UniProt Q99607 1-663); settings: protein: recombinant; tags: N-terminal GST; dsDNA, one strand shown
Chain of ELF4 (Q99607 whole entry): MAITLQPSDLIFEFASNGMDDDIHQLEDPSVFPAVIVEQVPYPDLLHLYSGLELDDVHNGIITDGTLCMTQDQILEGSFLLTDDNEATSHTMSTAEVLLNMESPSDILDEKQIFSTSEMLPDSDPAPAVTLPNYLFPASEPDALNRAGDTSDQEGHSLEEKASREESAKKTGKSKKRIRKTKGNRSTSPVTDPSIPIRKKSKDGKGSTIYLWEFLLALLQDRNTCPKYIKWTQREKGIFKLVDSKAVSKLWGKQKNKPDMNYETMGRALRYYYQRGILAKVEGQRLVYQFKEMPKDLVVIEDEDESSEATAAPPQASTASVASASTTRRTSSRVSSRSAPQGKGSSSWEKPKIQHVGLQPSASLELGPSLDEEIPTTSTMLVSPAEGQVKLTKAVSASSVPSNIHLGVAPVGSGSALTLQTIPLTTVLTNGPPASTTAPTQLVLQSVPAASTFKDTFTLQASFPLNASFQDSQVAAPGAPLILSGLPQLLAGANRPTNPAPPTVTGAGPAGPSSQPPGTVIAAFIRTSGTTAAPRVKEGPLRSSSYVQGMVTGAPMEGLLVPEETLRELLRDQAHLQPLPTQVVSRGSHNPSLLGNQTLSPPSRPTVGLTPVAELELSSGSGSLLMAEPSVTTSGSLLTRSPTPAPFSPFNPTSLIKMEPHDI
Outline: as §1

ELK4 = biological target: T9, ELK4 (Homo sapiens, UniProt P28324-2 1-405); settings: protein: recombinant; tags: N-terminal GST; dsDNA, one strand shown
T9 sequence: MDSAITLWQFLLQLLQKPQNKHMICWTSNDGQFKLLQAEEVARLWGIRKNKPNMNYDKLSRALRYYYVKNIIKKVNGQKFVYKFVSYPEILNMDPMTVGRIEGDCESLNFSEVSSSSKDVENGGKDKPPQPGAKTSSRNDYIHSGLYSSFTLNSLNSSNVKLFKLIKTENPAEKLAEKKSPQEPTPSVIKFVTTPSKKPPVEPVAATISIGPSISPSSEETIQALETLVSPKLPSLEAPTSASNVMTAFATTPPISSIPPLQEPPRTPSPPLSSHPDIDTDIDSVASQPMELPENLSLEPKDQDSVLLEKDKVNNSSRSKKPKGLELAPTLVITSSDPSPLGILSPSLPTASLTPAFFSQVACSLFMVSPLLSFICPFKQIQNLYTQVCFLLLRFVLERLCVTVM
Outline: as §1

ETV2 = biological target: T10, ETV2 (Homo sapiens, UniProt O00321 1-342); settings: protein: recombinant; tags: N-terminal GST; dsDNA, one strand shown
T10 sequence: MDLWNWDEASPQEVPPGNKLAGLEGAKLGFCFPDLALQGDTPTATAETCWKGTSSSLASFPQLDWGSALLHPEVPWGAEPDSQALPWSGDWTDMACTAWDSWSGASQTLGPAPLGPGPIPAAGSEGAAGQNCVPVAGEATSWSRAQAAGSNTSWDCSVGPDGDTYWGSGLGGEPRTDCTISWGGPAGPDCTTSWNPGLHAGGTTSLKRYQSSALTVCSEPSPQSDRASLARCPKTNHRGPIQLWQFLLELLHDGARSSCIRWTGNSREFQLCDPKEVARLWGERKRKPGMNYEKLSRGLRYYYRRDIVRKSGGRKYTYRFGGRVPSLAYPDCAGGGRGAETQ
Outline: as §1

ELF3 = biological target: T11, ELF3 (Homo sapiens, UniProt P78545 1-371); settings: protein: recombinant; tags: N-terminal GST; dsDNA, one strand shown
T11 sequence: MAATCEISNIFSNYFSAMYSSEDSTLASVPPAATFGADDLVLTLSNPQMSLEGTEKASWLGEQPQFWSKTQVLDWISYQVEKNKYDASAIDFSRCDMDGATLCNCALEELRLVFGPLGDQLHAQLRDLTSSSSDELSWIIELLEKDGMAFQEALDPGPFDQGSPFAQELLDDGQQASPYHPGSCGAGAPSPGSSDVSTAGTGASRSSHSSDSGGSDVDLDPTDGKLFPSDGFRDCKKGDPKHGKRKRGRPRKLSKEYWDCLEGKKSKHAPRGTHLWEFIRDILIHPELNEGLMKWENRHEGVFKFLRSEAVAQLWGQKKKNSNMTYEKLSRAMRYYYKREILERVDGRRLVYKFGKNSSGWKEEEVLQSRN
Outline: as §1

CRX = CRX (Homo sapiens, UniProt O43186 1-299); settings: protein: recombinant; tags: N-terminal GST; dsDNA, one strand shown
Chain of CRX (O43186 whole entry): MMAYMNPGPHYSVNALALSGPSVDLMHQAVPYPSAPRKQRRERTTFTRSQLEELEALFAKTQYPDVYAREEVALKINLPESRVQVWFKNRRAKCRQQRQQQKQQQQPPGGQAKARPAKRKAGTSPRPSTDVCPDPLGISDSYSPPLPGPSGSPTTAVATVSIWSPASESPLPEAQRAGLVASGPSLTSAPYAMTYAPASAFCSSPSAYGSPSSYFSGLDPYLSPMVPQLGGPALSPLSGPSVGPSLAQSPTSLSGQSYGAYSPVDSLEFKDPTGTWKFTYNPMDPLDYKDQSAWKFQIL
Outline: as §1

ETV1 = ETV1 (Homo sapiens, UniProt P50549 1-477); settings: protein: recombinant; tags: N-terminal GST; dsDNA, one strand shown
Chain of ETV1 (P50549 whole entry): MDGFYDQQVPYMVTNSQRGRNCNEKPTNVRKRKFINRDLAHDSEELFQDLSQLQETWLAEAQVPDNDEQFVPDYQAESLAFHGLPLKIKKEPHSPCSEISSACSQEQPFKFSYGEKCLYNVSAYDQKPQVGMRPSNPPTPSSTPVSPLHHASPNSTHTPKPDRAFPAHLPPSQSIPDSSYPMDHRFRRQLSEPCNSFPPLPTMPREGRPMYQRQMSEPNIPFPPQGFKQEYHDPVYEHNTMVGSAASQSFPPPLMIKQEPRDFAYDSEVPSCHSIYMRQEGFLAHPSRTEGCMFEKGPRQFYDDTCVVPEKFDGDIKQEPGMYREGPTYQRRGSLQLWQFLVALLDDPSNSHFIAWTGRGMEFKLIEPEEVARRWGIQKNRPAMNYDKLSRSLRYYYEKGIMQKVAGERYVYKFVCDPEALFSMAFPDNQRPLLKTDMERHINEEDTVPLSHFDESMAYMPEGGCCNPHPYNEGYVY
Outline: as §1

TCTCTG
binding signal (FLI1): 1.67 fold enrichment (6-mer frequency, TF over GST control) | binding signal (ELK1): 1.67 fold enrichment (6-mer frequency, TF over GST control) | binding signal (GABPA): 1.47 fold enrichment (6-mer frequency, TF over GST control) | binding signal (ERG): 1.56 fold enrichment (6-mer frequency, TF over GST control) | binding signal (ELF1): 1.66 fold enrichment (6-mer frequency, TF over GST control) | binding signal (EHF): 1.62 fold enrichment (6-mer frequency, TF over GST control) | binding signal (SPI1): 1.52 fold enrichment (6-mer frequency, TF over GST control) | binding signal (SPIB): 1.5 fold enrichment (6-mer frequency, TF over GST control) | binding signal (ELK3): 1.52 fold enrichment (6-mer frequency, TF over GST control) | binding signal (FEV): 1.53 fold enrichment (6-mer frequency, TF over GST control) | binding signal (ETV5): 1.43 fold enrichment (6-mer frequency, TF over GST control) | binding signal (HSF1): 1.73 fold enrichment (6-mer frequency, TF over GST control) | binding signal (SPIC): 1.59 fold enrichment (6-mer frequency, TF over GST control) | binding signal (ELF4): 1.58 fold enrichment (6-mer frequency, TF over GST control) | binding signal (ELK4): 1.69 fold enrichment (6-mer frequency, TF over GST control) | binding signal (ETV2): 1.45 fold enrichment (6-mer frequency, TF over GST control) | binding signal (ELF3): 1.37 fold enrichment (6-mer frequency, TF over GST control) | binding signal (CRX): 1.49 fold enrichment (6-mer frequency, TF over GST control) | binding signal (ETV1): 1.46 fold enrichment (6-mer frequency, TF over GST control)

From PMC7862700, “An all-to-all approach to the identification of sequence-specific readers for epigenetic DNA modifications on cytosine”
